Experimental findings from the supplement of paper PMC7765376 are described below.

Structures are written as SMILES. Counter-ions that a name gives are not always drawn. The full ranking holds about 1,500 compounds; the median of “Excess HSA synergy score (sum over dose matrix of excess over highest single agent)” is about 43, and the lowest 2% start at about -900. This is one part of a sample in which the lowest values are shown more often than they occur.

The subject of the test is PEO-1. Kind of test: Excess HSA synergy score (sum over dose matrix of excess over highest single agent) (score (summed % response)); higher = less synergy / more antagonism (negative = synergy). To be noted: 72 h, read-out: viability/apoptosis luminescence (CellTiter-Glo or Caspase3-Glo / not stated per table). (Cellular ATP, detected with luciferase, serves as a proxy for viable cell number.)

[1] abbreviates: matrix design: 6x6, 5-fold dilutions (primary screen).
Setting [2] is: matrix design: 10x10, 9-step dilutions (confirmatory).

On to `O=C(c1ccc(F)c(F)c1Nc1ccc(I)cc1F)N1CC(O)([C@@H]2CCCCN2)C1` [Cobimetinib] + CC[C@H](NC(=O)[C@H](C)NC)C(=O)N1C[C@@H](O)C[C@H]1Cc1c(-c2[nH]c3cc(F)ccc3c2C[C@@H]2C[C@H](O)CN2C(=O)[C@H](CC)NC(=O)[C@H](C)NC)[nH]c2cc(F)ccc12 [Birinapant], for which, under setting [1], the “Excess HSA synergy score” value amounted to 148.

As for `CC(C)N(CC[C@H](c1ccccc1)c1cc(CO)ccc1O)C(C)C` + CC[C@H](NC(=O)[C@H](C)NC)C(=O)N1C[C@@H](O)C[C@H]1Cc1c(-c2[nH]c3cc(F)ccc3c2C[C@@H]2C[C@H](O)CN2C(=O)[C@H](CC)NC(=O)[C@H](C)NC)[nH]c2cc(F)ccc12 [Birinapant], under setting [1], the “Excess HSA synergy score” value amounted to 309.

With `CCCCCCCCc1ccc(CCC(N)(CO)CO)cc1` [Fingolimod hydrochloride] + CC[C@H](NC(=O)[C@H](C)NC)C(=O)N1C[C@@H](O)C[C@H]1Cc1c(-c2[nH]c3cc(F)ccc3c2C[C@@H]2C[C@H](O)CN2C(=O)[C@H](CC)NC(=O)[C@H](C)NC)[nH]c2cc(F)ccc12 [Birinapant], the “Excess HSA synergy score” value under setting [1] is -38.3.

In the case of `C/C=C/C[C@@H](C)C(=O)[C@H]1C(=O)N[C@@H](C(C)C)C(=O)N(C)CC(=O)N(C)[C@@H](CC(C)C)C(=O)N[C@@H](C(C)C)C(=O)N(C)[C@@H](CC(C)C)C(=O)N[C@@H](C)C(=O)N[C@H](C)C(=O)N(C)[C@@H](CC(C)C)C(=O)N(C)[C@@H](CC(C)C)C(=O)N(C)[C@@H](C(C)C)C(=O)N1C` [Valspodar] + CC[C@H](NC(=O)[C@H](C)NC)C(=O)N1C[C@@H](O)C[C@H]1Cc1c(-c2[nH]c3cc(F)ccc3c2C[C@@H]2C[C@H](O)CN2C(=O)[C@H](CC)NC(=O)[C@H](C)NC)[nH]c2cc(F)ccc12 [Birinapant], the “Excess HSA synergy score” value under setting [1] is 173.

Consider `COc1ccc(-c2cc3c(C)nc(N)nc3n([C@H]3CC[C@H](OCCO)CC3)c2=O)cn1` + CC[C@H](NC(=O)[C@H](C)NC)C(=O)N1C[C@@H](O)C[C@H]1Cc1c(-c2[nH]c3cc(F)ccc3c2C[C@@H]2C[C@H](O)CN2C(=O)[C@H](CC)NC(=O)[C@H](C)NC)[nH]c2cc(F)ccc12 [Birinapant], for which the “Excess HSA synergy score” value under setting [1] is -32.5.

Take `O=C(/C=C/c1cccnc1)NCCCCC1CCN(C(=O)c2ccccc2)CC1` [Daporinad] + CC[C@H](NC(=O)[C@H](C)NC)C(=O)N1C[C@@H](O)C[C@H]1Cc1c(-c2[nH]c3cc(F)ccc3c2C[C@@H]2C[C@H](O)CN2C(=O)[C@H](CC)NC(=O)[C@H](C)NC)[nH]c2cc(F)ccc12 [Birinapant]: the “Excess HSA synergy score” value under setting [1] amounted to 312.

With `Cc1ccc(NC(=O)c2ccc(CN3CCN(C)CC3)cc2)cc1Nc1nccc(-c2cccnc2)n1` [Imatinib] + CC[C@H](NC(=O)[C@H](C)NC)C(=O)N1C[C@@H](O)C[C@H]1Cc1c(-c2[nH]c3cc(F)ccc3c2C[C@@H]2C[C@H](O)CN2C(=O)[C@H](CC)NC(=O)[C@H](C)NC)[nH]c2cc(F)ccc12 [Birinapant], the “Excess HSA synergy score” value under setting [1] was -103.

As to `Nc1ccccc1NC(=O)c1ccc(CNc2nccc(-c3cccnc3)n2)cc1` [Mocetinostat] + CC[C@H](NC(=O)[C@H](C)NC)C(=O)N1C[C@@H](O)C[C@H]1Cc1c(-c2[nH]c3cc(F)ccc3c2C[C@@H]2C[C@H](O)CN2C(=O)[C@H](CC)NC(=O)[C@H](C)NC)[nH]c2cc(F)ccc12 [Birinapant], the “Excess HSA synergy score” value under setting [1] is -263 and the “Excess HSA synergy score” value under setting [2] is -1360.

For `Nc1ccccc1NC(=O)c1ccc(CNC(=O)OCc2cccnc2)cc1` [Entinostat] + CC[C@H](NC(=O)[C@H](C)NC)C(=O)N1C[C@@H](O)C[C@H]1Cc1c(-c2[nH]c3cc(F)ccc3c2C[C@@H]2C[C@H](O)CN2C(=O)[C@H](CC)NC(=O)[C@H](C)NC)[nH]c2cc(F)ccc12 [Birinapant], the “Excess HSA synergy score” value under setting [1] is -296.

For `CC(/C=C1\SC(=S)N(CC(=O)O)C1=O)=C\c1ccccc1` [Epalrestat] + CC[C@H](NC(=O)[C@H](C)NC)C(=O)N1C[C@@H](O)C[C@H]1Cc1c(-c2[nH]c3cc(F)ccc3c2C[C@@H]2C[C@H](O)CN2C(=O)[C@H](CC)NC(=O)[C@H](C)NC)[nH]c2cc(F)ccc12 [Birinapant], the “Excess HSA synergy score” value under setting [1] stood at 114.

Take `CO/N=C(\C(=O)N[C@@H]1C(=O)N2C(C(=O)O)=C(Cn3ccc(=N)n3CCO)CS[C@H]12)c1csc(N)n1` [Cefoselis sulfate] + CC[C@H](NC(=O)[C@H](C)NC)C(=O)N1C[C@@H](O)C[C@H]1Cc1c(-c2[nH]c3cc(F)ccc3c2C[C@@H]2C[C@H](O)CN2C(=O)[C@H](CC)NC(=O)[C@H](C)NC)[nH]c2cc(F)ccc12 [Birinapant]: the “Excess HSA synergy score” value under setting [1] came out at 200.

Take `N#CC(=Cc1ccc(O)c(O)c1)C(=O)NCc1ccccc1` [Tyrphostin B42] + CC[C@H](NC(=O)[C@H](C)NC)C(=O)N1C[C@@H](O)C[C@H]1Cc1c(-c2[nH]c3cc(F)ccc3c2C[C@@H]2C[C@H](O)CN2C(=O)[C@H](CC)NC(=O)[C@H](C)NC)[nH]c2cc(F)ccc12 [Birinapant]: the “Excess HSA synergy score” value under setting [1] stood at 83.7.

Consider `Cc1[nH]c2ccccc2c1CCNCc1ccc(/C=C/C(=O)NO)cc1` [Panobinostat] + CC[C@H](NC(=O)[C@H](C)NC)C(=O)N1C[C@@H](O)C[C@H]1Cc1c(-c2[nH]c3cc(F)ccc3c2C[C@@H]2C[C@H](O)CN2C(=O)[C@H](CC)NC(=O)[C@H](C)NC)[nH]c2cc(F)ccc12 [Birinapant], for which the “Excess HSA synergy score” value reads like this: under setting [1], -159; under setting [2], -1360.

For the compound `O=C(/C=C/c1cccc(S(=O)(=O)Nc2ccccc2)c1)NO` [Belinostat] + CC[C@H](NC(=O)[C@H](C)NC)C(=O)N1C[C@@H](O)C[C@H]1Cc1c(-c2[nH]c3cc(F)ccc3c2C[C@@H]2C[C@H](O)CN2C(=O)[C@H](CC)NC(=O)[C@H](C)NC)[nH]c2cc(F)ccc12 [Birinapant], the “Excess HSA synergy score” value under setting [1] is -26.7.

`O=C(/C=C/c1ccc(CN(CCO)CCc2c[nH]c3ccccc23)cc1)NO` [Dacinostat] + CC[C@H](NC(=O)[C@H](C)NC)C(=O)N1C[C@@H](O)C[C@H]1Cc1c(-c2[nH]c3cc(F)ccc3c2C[C@@H]2C[C@H](O)CN2C(=O)[C@H](CC)NC(=O)[C@H](C)NC)[nH]c2cc(F)ccc12 [Birinapant]: the “Excess HSA synergy score” value under setting [1] was -67.4.

With `CC[C@]12C=CCN3CC[C@@]4(c5cc([C@@]6(C(=O)OC)C[C@@H]7C[C@@H](C(C)(F)F)CN(Cc8c6[nH]c6ccccc86)C7)c(OC)cc5N(C)[C@H]4[C@@](O)(C(=O)OC)[C@@H]1OC(C)=O)[C@@H]32` [Vinflunine] + CC[C@H](NC(=O)[C@H](C)NC)C(=O)N1C[C@@H](O)C[C@H]1Cc1c(-c2[nH]c3cc(F)ccc3c2C[C@@H]2C[C@H](O)CN2C(=O)[C@H](CC)NC(=O)[C@H](C)NC)[nH]c2cc(F)ccc12 [Birinapant], the “Excess HSA synergy score” value is -106 under setting [1] and -752 under setting [2].

Take `O=C(N[C@@H](c1ccccc1)[C@@H]1CCCCN1)c1cccc(C(F)(F)F)c1Cl` + CC[C@H](NC(=O)[C@H](C)NC)C(=O)N1C[C@@H](O)C[C@H]1Cc1c(-c2[nH]c3cc(F)ccc3c2C[C@@H]2C[C@H](O)CN2C(=O)[C@H](CC)NC(=O)[C@H](C)NC)[nH]c2cc(F)ccc12 [Birinapant]: under setting [1], the “Excess HSA synergy score” value was 61.9.

Take `CC[C@@]1(O)C(=O)OCc2c1cc1n(c2=O)Cc2cc3cc(O)ccc3nc2-1` [10-hydroxycamptothecin] + CC[C@H](NC(=O)[C@H](C)NC)C(=O)N1C[C@@H](O)C[C@H]1Cc1c(-c2[nH]c3cc(F)ccc3c2C[C@@H]2C[C@H](O)CN2C(=O)[C@H](CC)NC(=O)[C@H](C)NC)[nH]c2cc(F)ccc12 [Birinapant]: the “Excess HSA synergy score” value under setting [1] was -38.5.

For `CCc1c2c(nc3ccc(O)cc13)-c1cc3c(c(=O)n1C2)COC(=O)[C@]3(O)CC` + CC[C@H](NC(=O)[C@H](C)NC)C(=O)N1C[C@@H](O)C[C@H]1Cc1c(-c2[nH]c3cc(F)ccc3c2C[C@@H]2C[C@H](O)CN2C(=O)[C@H](CC)NC(=O)[C@H](C)NC)[nH]c2cc(F)ccc12 [Birinapant], the “Excess HSA synergy score” value under setting [1] turned out to be 0.514.

Consider `CC[C@@]1(O)C(=O)OCc2c1cc1n(c2=O)Cc2cc3c(CN(C)C)c(O)ccc3nc2-1` [Topotecan hydrochloride] + CC[C@H](NC(=O)[C@H](C)NC)C(=O)N1C[C@@H](O)C[C@H]1Cc1c(-c2[nH]c3cc(F)ccc3c2C[C@@H]2C[C@H](O)CN2C(=O)[C@H](CC)NC(=O)[C@H](C)NC)[nH]c2cc(F)ccc12 [Birinapant], for which the “Excess HSA synergy score” value was -166 under setting [1] and -963 under setting [2].

For the compound `O=C(C1CC1)N1CC[C@@H](Cn2c(-c3ccc(-c4ccc5occc5c4)cc3)nc3cnccc32)C1` + CC[C@H](NC(=O)[C@H](C)NC)C(=O)N1C[C@@H](O)C[C@H]1Cc1c(-c2[nH]c3cc(F)ccc3c2C[C@@H]2C[C@H](O)CN2C(=O)[C@H](CC)NC(=O)[C@H](C)NC)[nH]c2cc(F)ccc12 [Birinapant], the “Excess HSA synergy score” value under setting [1] amounted to 117.

`CCCCCN(CCC12CC3CC(CC(C3)C1)C2)C(=O)NCCCc1ccncc1` + CC[C@H](NC(=O)[C@H](C)NC)C(=O)N1C[C@@H](O)C[C@H]1Cc1c(-c2[nH]c3cc(F)ccc3c2C[C@@H]2C[C@H](O)CN2C(=O)[C@H](CC)NC(=O)[C@H](C)NC)[nH]c2cc(F)ccc12 [Birinapant]: under setting [1], the “Excess HSA synergy score” value turned out to be 297.

With `Cn1cc(/C=C/C(=O)c2cccc(F)c2)cc1/C=C/C(=O)NO` + CC[C@H](NC(=O)[C@H](C)NC)C(=O)N1C[C@@H](O)C[C@H]1Cc1c(-c2[nH]c3cc(F)ccc3c2C[C@@H]2C[C@H](O)CN2C(=O)[C@H](CC)NC(=O)[C@H](C)NC)[nH]c2cc(F)ccc12 [Birinapant], the “Excess HSA synergy score” value under setting [1] came out at 132.
